# Test results reported in PubChem BioAssay (NCATS).
# Records with an inconclusive call do not appear. The source made the active and inactive calls. Unless noted, calls come from the whole dose curve; as a rule, active = well fitted curve in the direction sought with a large enough effect; inconclusive = small, poorly fitted or top-dose-only effect, or another doubt; inactive = no such curve, though single readings can be large; an effect the other way counts as inactive or inconclusive.
# Assays:
# [1] = qHTS profiling of the MIPE4 collection as inhibitors of Plasmodium falciparum (DD2) proliferation (AID 743345; call rule not given here); details: P. falciparum Dd2 in erythrocytes, SYBR Green DNA, 72 h; at 28.5 µM (top of the series) unless noted
# Procedure, shortened: (§1)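 Parasite DNA was quantified by SYBR Green I fluorescence (ex 485, em 535 nm) after overnight lysis in saponin/Triton buffer at room temperature. Cultures at 0.3% parasitemia and 2.5% hematocrit were first exposed to compound for 72 h at 37 C; signals were normalised to artemisinin (0.29 uM) and vehicle wells.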
# [2] = qHTS profiling of the MIPE4 collection as inhibitors of Plasmodium falciparum (DD2) proliferation (Rep 2) (AID 743346; call rule not given here); details: P. falciparum Dd2 in erythrocytes, SYBR Green DNA, 72 h; at 28.5 µM (top of the series) unless noted
# Procedure, shortened: as §1
# [3] = qHTS profiling of the MIPE4 collection as inhibitors of Plasmodium falciparum (HB3) proliferation (AID 743347; call rule not given here;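 note: plate controls were DMSO vehicle wells for no effect and artemisinin wells for full effect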); details: P. falciparum HB3 in erythrocytes, SYBR Green DNA, 72 h; at 28.5 µM (top of the series) unless noted
# Procedure, shortened: as §1
# [4] = High-throughput drug toxicity screening in the BPDCN cell line Gen2.2 (AID 1224824; call rule not given here;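 note: cells exposed to compounds for 48 h before reading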); details: Gen2.2 BPDCN cells; at 45.8 µM (top of the series) unless noted
# Procedure, shortened: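 CellTiter-Glo luminescence read after 48 h compound exposure at 37 C defines viability; percent activity set with DMSO as 100% and bortezomib (9.2 uM final) as 0%. 500 exponentially growing cells per well, RPMI plus 10% FBS.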
# [5] = High-throughput drug toxicity screening in the BPDCN cell line Cal-1 (AID 1224825; call rule not given here); details: Cal-1 BPDCN cell viability, qHTS; at 45.8 µM (top of the series) unless noted
# Procedure, shortened: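 CellTiter-Glo luminescence after 48 h compound exposure; percent activity scaled with DMSO as 100% and bortezomib (9.2 uM final) as 0%. Cal-1 cells seeded at 500/well in RPMI, 10% FBS, no phenol red.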
# [6] = qHTS assay for measurement of the activity of small molecule inhibitors on Zika virus induced Caspase-3 activity in human iPSC derived neural progenitor cells (hNPCs) (AID 1224857); note: % of control where 0% means no effect; nearly all actives have a fitted effect of over 65% in size
# Procedure, shortened: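 Pretreat hNPCs with compound 1 h; infect ZIKV 2 FFU/cell; 6 h 37 C, 5% CO2; Caspase-Glo 3/7, 30 min RT; luminescence; normalize to no-virus and virus-only wells.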
# [7] = qHTS assay for measurement of the activity of small molecule inhibitors on Zika virus induced Caspase-3 activity in human astrocytoma cells (AID 1224859);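 note: plate controls were ZIKV-infected untreated cells for no effect and uninfected cells for full effect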
# Procedure, shortened: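 Human SNB-19 astrocytoma cells in RPMI 1640 with 10% FBS receive compound one hour ahead of Zika virus at 2 FFU/cell. After 6 h infection, caspase-3/7 activity is detected by Caspase-Glo luminescence.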
# [8] = qHTS Screen of the MIPE 4.0 Collection Against Ewings Sarcoma (RDES) (AID 1259252); note: nearly all actives have a fitted effect of over 35% in size; note: potency is the fitted concentration of half-maximal effect
# Procedure, shortened: (§2)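 Dose series incubated 48 h with cells in RPMI plus 5% FBS, glutamine and penicillin/streptomycin; cell viability then quantified via CellTiter-Glo.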
# [9] = qHTS Screen of the MIPE 4.0 Collection Against Ewings Sarcoma (TC71) (AID 1259253); note: nearly all actives have a fitted effect of over 40% in size; note: potency is the fitted concentration of half-maximal effect
# Procedure, shortened: as §2
# [10] = qHTS Screen of the MIPE 4.0 Collection Against Ewings Sarcoma (EW8) (AID 1259255); note: nearly all actives have a fitted effect of over 35% in size; note: potency is the fitted concentration of half-maximal effect;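 for viability: 100% = DMSO-treated cells and 0% = medium-only wells without cells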
# Procedure, shortened: as §2
# [11] = qHTS assay to identify small molecule inhibitors of chordoma cells - UCH-1 (AID 1259355); note: nearly all actives have a fitted effect of over 55% in size; note: potency is the fitted concentration of half-maximal effect
# Procedure, shortened: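 Screening used approved and investigational drugs in 15-point titration against 800 seeded cells per well. A fixed combination of auranofin with camptothecin, doxorubicin, rubitecan and topotecan followed compound addition, and growth was scored by CellTiter-Glo after 48hr.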
# [12] = qHTS assay to identify small molecule inhibitors of chordoma cells - UCH-2 (AID 1259356); note: % is set by controls: 0 for no effect and ±100 for the full control effect
# [13] = P-glycoprotein substrates identified in KB-3-1 adenocarcinoma cell line, qHTS therapeutic library screen (AID 1346986); details: KB-3-1 parental cells viability, CellTiter-Glo, 72 h; at 44.5 µM (top of the series); note: nearly all actives have a fitted effect of over 60% in size
# Procedure, shortened: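 In 1536-well format, 500 cells/well received pinned compound titrations and were incubated 72 h, 5% CO2. Viability was read by CellTiter-Glo; cytotoxic if AC50 < 10 uM and efficacy >50%.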
# [14] = qHTS Screen of the MIPE 4.0 Collection Against Ewings Sarcoma (TC32) (AID 1259256); note: nearly all actives have a fitted effect of over 45% in size; note: potency is the fitted concentration of half-maximal effect
# Procedure, shortened: as §2
# [15] = Identifying Small Molecule Inhibitors of Pancreatic Cancer Stem Cells (A2780, Spheroid) (AID 1259357); details: Potency: A2780 spheroid viability; note: potency is the fitted concentration of half-maximal effect;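 note: spheroids pre-formed over 14 days in stem cell medium on hydrogel; compound exposure lasted 48 h before the ATP luminescence read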
# Procedure, shortened: (§3)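 Endpoint: ATP-based luminescence, 48 h drug exposure. Bortezomib at 9.2 uM final as full-kill control; DMSO vehicle as negative control; activity normalized between vehicle and cell-free wells.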
# [16] = Identifying Small Molecule Inhibitors of Pancreatic Cancer Stem Cells (A278, Adherent) (AID 1259361); note: nearly all actives have a fitted effect of over 35% in size
# Procedure, shortened: as §3
# [17] = Identifying Small Molecule Inhibitors of Pancreatic Cancer Stem Cells (SN12C, Adherent) (AID 1259358);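 note: cell survival measured after 48 h of compound exposure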; note: potency is the fitted concentration of half-maximal effect
# Procedure, shortened: as §3
# [18] = Identifying Small Molecule Inhibitors of Pancreatic Cancer Stem Cells (SN12C, Spheroid) (AID 1259360); details: Potency: SN12C spheroid viability; note: potency is the fitted concentration of half-maximal effect;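 for viability (% of control): 100% = DMSO-treated cells and 0% = wells without cells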
# Procedure, shortened: as §3
# [19] = Identifying Small Molecule Inhibitors of Pancreatic Cancer Stem Cells (Panc1, Spheroid) (AID 1259359); details: Panc1 spheroid cancer stem cell viability;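 note: potency is the fitted concentration of half-maximal effect; compound exposure lasted 48 h before reading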
# Procedure, shortened: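 After a 4 h attachment period, compounds were pinned into wells and cultures held 48 h under standard incubator conditions. Viability was then measured as CellTiter-Glo luminescence following 10 min at room temperature.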
Compound,"parasite growth remaining, % of DMSO control (lower = more inhibition) [1]","parasite growth, % of control (lower = inhibition) [2]","growth, % of control [3]","cell viability, % of control (lower = more cytotoxic) [4]",viability (% of control) [5],Potency [6],Potency [7],Potency [8],Potency [9],Potency [10],Potency [11],Potency [12],outcome [13],Potency [14],Potency [15],IC50 (viability decrease) [16],Potency [17],Potency [18],Potency [19]
CC(C)Cn1cnc2c(N)nc3ccccc3c21,74.5%,32.3%,58.5%,11.8%,3.23%,inactive,inactive,16.6 µM (active),18.7 µM (active),7.43 µM (active),inactive,inactive,–,–,–,–,–,–,–
CCCCS(=N)(=O)CCC(N)C(=O)O (stereo not given),94.1%,193%,–,17.3%,34.2%,inactive,inactive,14.8 µM (active),inactive,inactive,–,–,–,–,–,–,–,–,–
COC(=O)Nc1nc2ccc(Sc3ccccc3)cc2[nH]1,99.3%,18.7%,102%,61%,18.7%,inactive,inactive,1.66 µM (active),1.66 µM (active),1.32 µM (active),–,inactive,–,–,–,–,–,–,–
O=C(O)c1cn(C2CC2)c2cc(N3CCNCC3)c(F)cc2c1=O,85.5%,67.8%,76.4%,138%,103%,inactive,inactive,inactive,inactive,inactive,–,inactive,inactive,–,–,–,–,–,–
N=C(N)c1ccc(OCCCCCOc2ccc(C(=N)N)cc2)cc1,6.09%,15.7%,3.03%,272%,39.6%,inactive,inactive,18.7 µM (active),8.33 µM (active),14.8 µM (active),inactive,inactive,–,–,–,–,–,–,–
COc1ncnc(NS(=O)(=O)c2ccc(N)cc2)c1OC,105%,99.5%,–,106%,96.2%,inactive,inactive,inactive,inactive,inactive,–,–,–,inactive,–,–,–,–,–
NNC(=O)c1ccncc1,8.99%,8.5%,2.55%,88.1%,99.3%,inactive,inactive,inactive,inactive,inactive,–,–,–,inactive,–,–,–,–,–
CC(N)C12CC3CC(CC(C3)C1)C2 (stereo not given),12.6%,32.1%,–,175%,105%,inactive,inactive,inactive,inactive,inactive,inactive,inactive,–,–,–,–,–,–,–
COc1cc2c(Nc3ccc(Br)cc3F)ncnc2cc1OCC1CCN(C)CC1,7.29%,12.4%,3.4%,3.75%,5.58%,inactive,inactive,16.6 µM (active),5.9 µM (active),5.26 µM (active),5.01 µM (active),–,–,–,inactive,18.7 µM (active),–,–,–
NC(N)=NC(N)=NCCc1ccccc1,38.8%,47%,50.7%,88%,75.1%,inactive,inactive,11.8 µM (active),18.7 µM (active),16.6 µM (active),–,inactive,–,–,–,–,–,–,–
CN(Cc1cc(Br)cc(Br)c1N)C1CCCCC1,113%,25.7%,62.3%,226%,107%,inactive,inactive,inactive,inactive,inactive,–,–,–,inactive,–,–,–,–,–
C[C@]12C=CC(=O)C=C1CC[C@@H]1[C@@H]2C(=O)C[C@@]2(C)[C@H]1CC[C@]2(O)C(=O)CO,95.7% [at 9.64 µM],82.6% [at 9.64 µM],104% [at 9.64 µM],158% [at 23.2 µM],86.4% [at 23.2 µM],inactive,inactive,inactive,inactive,inactive,inactive,inactive,–,–,–,–,–,–,–
CCCc1cc(C(N)=S)ccn1,65.8%,14%,6.05%,119%,93.7%,inactive,inactive,inactive,inactive,inactive,–,–,–,inactive,–,–,–,–,–
CNC(=O)c1cc(Oc2ccc(NC(=O)Nc3ccc(Cl)c(C(F)(F)F)c3)cc2)ccn1,14%,33%,–,2.89%,9.69%,inactive,inactive,1.18 µM (active),2.35 µM (active),18.7 µM (active),–,–,–,–,20.9 µM (active),18.7 µM (active),20.9 µM (active),18.7 µM (active),–
COc1cc(NCc2ccc3nc(N)nc(N)c3c2C)cc(OC)c1OC,7.41%,10.9%,19.6%,8.74%,3.95%,inactive,inactive,3.32 µM (active),0.833 µM (active),1.32 µM (active),–,–,–,0.833 µM (active),–,–,–,–,–
O=C(O)C1CCCN(CCC=C(c2ccccc2)c2ccccc2)C1 (stereo not given),103%,72.1%,–,145%,127%,inactive,inactive,11.8 µM (active),9.35 µM (active),13.2 µM (active),–,–,–,–,–,–,–,–,–
CCc1cc(C(N)=S)ccn1,10.5%,6.58%,–,139%,95.1%,inactive,inactive,inactive,20.9 µM (active),inactive,inactive,–,–,–,–,–,–,–,–
Cc1c(-c2ccc(O)cc2)n(Cc2ccc(OCCN3CCCCCC3)cc2)c2ccc(O)cc12,–,–,–,–,–,–,–,–,–,–,–,–,–,–,–,–,inactive,inactive,–
COc1cc([C@@H]2c3cc4c(cc3[C@H](O)[C@H]3COC(=O)[C@H]23)OCO4)cc(OC)c1OC,–,–,–,–,–,–,–,–,–,–,–,–,–,–,–,0.0148 µM (active),0.0187 µM (active),–,0.0021 µM (active)
CCOC(=O)[C@H](CCc1ccccc1)N[C@H]1CS[C@H](c2cccs2)CN(CC(=O)O)C1=O,58.9%,6.49%,6.02%,–,14%,inactive,inactive,4.18 µM (active),5.9 µM (active),–,–,inactive,–,–,–,–,–,–,–
CCC(=O)O[C@]1(C(=O)SCF)[C@H](C)C[C@H]2[C@@H]3C[C@H](F)C4=CC(=O)C=C[C@]4(C)[C@@]3(F)[C@@H](O)C[C@@]21C,86.3%,44.9%,87.8%,–,52.2%,inactive,inactive,16.6 µM (active),inactive,inactive,inactive,inactive,inactive,–,–,–,–,–,–
